# Values joined by “and” are separate entries in the source; they are usually repeats but may differ in a detail not shown here. Identical values can stand only once. Results filed as inconclusive are left out. Where a structure was tested more than once in an assay, its records may differ in their call. A number with no mark means an inactive call. Active and inactive are the calls of the source. The call rests on the fitted dose curve; in most records, active means well fitted activation curve with a large enough effect; inconclusive means small, poorly fitted or top-dose-only effect; inactive means no such curve, though single readings can be large or run the other way.
# Biological target: Cellular tumor antigen p53 (Homo sapiens) (UniProt P04637)
# Assay: Primary qHTS for small molecule compounds that upregulate eGFP-tagged delta133p53alpha (in N-terminal) cells. (AID 2060322); further: nearly all actives have a fitted effect of over 75% in size;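 on activation: cells pre-induced with doxycycline then dosed without doxycycline; series mostly up to about 56 µM; 0% = DMSO vehicle and 100% = reference activator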
# Conditions: NCI-H358 eGFP-delta133p53alpha fluorescence, 24 h; activation: stronger effect = higher value
# Source text: Assay Development and Screening Technology
# National Center for Advancing Translational Sciences (NCATS),
# National Institute of Health (NIH), Rockville, Maryland
# Cellular senescence (CS) is one of the hallmarks of aging and age-related diseases. Senescent cells are characterized by an irreversible growth arrest, an increase in senescence-associated beta-galactosidase (SA-beta-gal) activity and p16INK4a expression, an activation of the DNA damage response pathways, and the emergence of a senescence-associated secretory phenotype (SASP).
# Delta133p53alpha, a human/primate-specific p53 protein isoform, delays or inhibits the induction of CS and SASP in various types of human cells, including progeria-derived fibroblasts, primary normal astrocytes, and CD8+ T lymphocytes. Induction of delta133p53alpha with small molecule compounds may provide therapeutic opportunities for inhibition of senescence/SASP-associated pathologies in progeria syndromes, astrocyte-mediated neuroprotection in neurodegenerative diseases, and possibly prevention and treatment of a wider range of senescence- and aging-associated diseases.
# Here we report the development and validation of a cell-based quantitative high throughput screening (qHTS) assay in 1,536-well format. This qHTS assay uses the NCI-H358 cell line with doxycycline-inducible expression of enhanced green fluorescent protein (eGFP)-tagged delta133p53alpha, which allows efficient and highly quantitative measurement of the protein levels.
# PROTOCOL TABLE (as described by Inglese J, Shamu CE and Guy RK. 2007)
# SEQUENCE No. (e.g., 1, 2, 3, etc.); […] (e.g., Cells, Incubation, Reagent, etc.); VALUE; DESCRIPTION.
# 1; Cells; 4uL; 800 doxycycline treated cells / well in doxycycline-free media, 1536-well black, clear-bottom low base Aurora microplates.
# 2; Compounds; 23 nL; Kalypsis pin tool (Wako) equipped with 1536-well pin heads, 5-azacytidine positive control.
# 3; Incubation; 24 hr; 37C, 5% CO2; 95% relative humidity.
# 4; Aspiration; 1x; BioTek EL406 washer dispenser (Agilent).
# 5; Fixing; 3.5% paraformaldehyde, BioTek EL406 washer dispenser (Agilent).
# 6; Washing; 1x PBS; BioTek EL406 washer dispenser (Agilent).
# 7; Nuclei staining; 1:1000 dilution of Hoechst 33342 (Thermofisher), BioTek EL406 washer dispenser (Agilent).
# 8; Incubation; 20 min; in the dark at room temperature.
# 9; Washing; 2x, 1x PBS (ThermoFisher), BioTek EL406 washer dispenser (Agilent).
# 10; Reagent; 10 uL; 1x PBS per well, sealed with clear adhesive tape.
# NOTES (numbers refer to sequence numbers above).
# 1. NCI-H358 cells expressing eGFP-tagged delta133p53alpha were grown in T75 culture flasks and treated with doxycycline for 24h, at 10 ng/ml for eGFP-D133p53a cells (N-terminal cell) and 100 ng/ml for D133p53a-eGFP cells (C-terminal cells). Cells were trypsinized, counted using a Counted 3 Automated Cell Counter (Thermo Fisher), and diluted to a concentration of 200,000 cells/ml. A Multidrop Combi Reagent Dispenser (ThermoFisher) was used to dispense 800 cells/well in […] of doxycycline-free media, into 1536-well black/clear bottom low base plates (AuroraMicroplates).
# 2. After plating cells, 23 nl of compound library, DMSO vehicle control or positive control (5-azacytidine) were transferred by Pin Tool (Wako). The plate map layout was the same for each plate: (column 1) non-doxycycline treated cells + DMSO vehicle control; (column 2) doxycycline treated cells + DMSO vehicle control baseline; (column 3) doxycycline treated cells + positive control 57.5 uM final concentration 5-azacytidine; (column 4) doxycycline treated cells + serial dilution of 5-azacytidine, 16-point 1:2 titration spanning 1.8 nM to […] final concentration; (columns 5-48) doxycycline treated cells + titration of library compounds.
# 3. Cells were incubated at 37 °C, 5 % CO2, 95% RH with breathable metal lid for 24h.
# 4-10. […] After two washes, 10 ul of 1X PBS (Thermo Fisher) was dispensed to each well. Clear adhesive plate seals (VWR) were applied and plates stored at 4 °C.
# 11. […]
# Potency means the concentration at half of the fitted maximal effect.
# Cellular tumor antigen p53 (Homo sapiens), sequence (P04637 whole entry, looked up): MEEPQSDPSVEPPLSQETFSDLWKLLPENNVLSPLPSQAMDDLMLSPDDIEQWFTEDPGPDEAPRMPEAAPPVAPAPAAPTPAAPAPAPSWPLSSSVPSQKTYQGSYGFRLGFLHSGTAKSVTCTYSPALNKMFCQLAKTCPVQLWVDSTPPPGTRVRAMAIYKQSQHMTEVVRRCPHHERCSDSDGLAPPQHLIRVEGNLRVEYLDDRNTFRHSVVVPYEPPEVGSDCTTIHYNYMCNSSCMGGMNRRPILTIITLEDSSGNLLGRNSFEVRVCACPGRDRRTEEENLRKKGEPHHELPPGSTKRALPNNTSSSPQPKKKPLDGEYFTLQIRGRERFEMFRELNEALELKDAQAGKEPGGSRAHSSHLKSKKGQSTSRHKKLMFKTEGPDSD
SMILES,activation,Potency
CS(=N)(=O)CC[C@H](N)C(=O)O (stereo not given in full),-13.1%,
C[C@]12CC[C@@H]3[C@@H](CCC4=CC(=O)CC[C@@H]43)[C@@H]1CC[C@@H]2OC(=O)CCc1ccccc1,7.88%,
C[CH2][Hg][S]c1ccccc1C(=O)O,,3.89 µM (active)
C=C[C@H]1CN2CC[C@H]1C[C@@H]2[C@@H](O)c1ccnc2ccccc12,3.57%,
NCc1cc(=O)[nH]o1,11.2%,
C[C@]12CC[C@@H]3c4ccc(OC(=O)N(CCCl)CCCl)cc4CC[C@H]3[C@@H]1CC[C@@H]2O,11.9%,
CC1(C)C(C=C(Cl)Cl)C1C(=O)OC(C#N)c1cccc(Oc2ccccc2)c1 (stereo not given),-23.2%,
C[C@]12CC[C@H](O[C@@H]3O[C@H](CO)[C@@H](O)[C@H](O)[C@H]3O)CC1CC[C@@H]1C2CC[C@]2(C)[C@@H](C3=CC(=O)OC3)CC[C@]12O (stereo not given in full),,11.7 µM (active)
COc1ccc2c3c([nH]c2c1)C(C=C(C)C)N1C(=O)C2CCCN2C(=O)C1C3 (stereo not given),-3.82%,
CN1C[C@@H](NS(=O)(=O)N(C)C)C[C@@H]2c3cccc4c3c(cn4C)C[C@H]21,14.1%,
Cc1c(C(=O)c2cccc3ccccc23)c2cccc3c2n1[C@H](CN1CCOCC1)CO3,12.1%,
COc1cc(CC(C)N)c(OC)cc1Br (stereo not given),43.5%,
COP(=S)(OC)Oc1ccc(S(=O)(=O)N(C)C)cc1,5.86%,
CC(N)Cc1c[nH]c2ccc(O)cc12 (stereo not given),-0.781%,
Nc1ccncc1,-16.4% and 3.84%,
CC[C@@]1(O)C(=O)OCc2c1cc1n(c2=O)Cc2cc3ccccc3nc2-1,,1.09 µM (active)
CC1=C[C@H]2O[C@@H]3C[C@H]4OC(=O)/C=C/C=C/C(=O)OCC/C(C)=C/C(=O)OC[C@@]2(CC1)[C@]4(C)[C@]31CO1,,0.0165 µM (active)
N[C@@H](Cc1ccc(N(CCCl)CCCl)cc1)C(=O)O,29.4%,
CC(Cc1ccccc1)NCCCCl (stereo not given),-27.6%,

SMILES,activation,Potency
C=C1CC[C@@]2(O)[C@H]3Cc4ccc(O)c5c4[C@@]2(CCN3CC2CC2)[C@H]1O5,6.21%,
COc1ccc2[nH]cc(CCN)c2c1,-19.1%,
Cc1ccc2c(c1)[C@H]1CN(C)CC[C@H]1N2C(=O)CSc1nnnn1-c1ccc(Cl)cc1,-6.68%,
NC1CCc2cc(O)c(O)cc2C1 (stereo not given),-13%,
C[C@]12CC[C@H]3[C@@H](CCC4=C/C(=N/OCC(=O)O)CC[C@@]43C)[C@@H]1CC[C@@H]2O,13.7%,
Clc1ccccc1N1CCNCC1,28.8%,
CN(C)[C@@H]1C(=O)C(C(N)=O)=C(O)[C@@]2(O)C(=O)C3=C(O)c4c(O)cccc4[C@@](C)(O)[C@H]3C[C@@H]12,-14.3%,21.9 µM (active)
CCNC(=O)C[C@@H]1N=C(c2ccc(Cl)cc2)c2cc(OC)ccc2-n2c(C)nnc21,-15.8% and 11.6%,
COC[C@]12CN(C)C3C4[C@H](OC)[C@H]1C3(C(OC)C[C@H]2O)[C@H]1C[C@@]2(O)[C@H](OC(=O)c3ccccc3)[C@@H]1[C@]4(O)[C@@H](O)[C@@H]2OC (stereo not given in full),-0.333%,
CC(=O)OC[C@]12C[C@H](O)C(C)=C[C@H]1O[C@@H]1[C@H](O)[C@@H](O)[C@@]2(C)[C@]12CO2,,6.59 µM (active)
Clc1cc(I)cc(Cl)c1NC1=NCCN1,-24.7%,
CCCC1CCCCN1 (stereo not given),-16.4%,
CN1CCC[C@@H]1Cc1c[nH]c2ccc(Nc3ncccc3[N+](=O)[O-])cc12,-40.7% and 3.34%,
CCOC(=O)c1ncn2c1[C@@H]1CCCN1C(=O)c1cc(OC)ccc1-2,2.15%,
CC1=NN=C(c2ccc(N)cc2)c2cc3c(cc2C1)OCO3,6.58%,9.68 µM (active)
C[C@@H]1CN(Cc2ccc(F)cc2)CCN1C(=O)COc1ccc(Cl)cc1NC(N)=O,1.91%,
C[C@H](Cc1ccc2c(c1)OC(C(=O)O)(C(=O)O)O2)NC[C@H](O)c1cccc(Cl)c1,-6.85%,
C=C1[C@@H]2CC[C@@]3(C)[C@H](c4ccoc4)OC(=O)C[C@]13O[C@H]1CC(=O)C(C)(C)[C@H](C(OC(C)=O)C(=O)OC)[C@]12C (stereo not given in full),-8.4%,
O=C(Oc1ccc([N+](=O)[O-])cc1)N1CCN(Cc2cccc(Oc3ccccc3)c2)CC1,1.36% and 1.43%,
